Source: ChEMBL document CHEMBL3988442, “University of Dundee, Small-Polar-MMV Screening Library” (2021)
Screen size: about 69,000 compounds; about 1,000 (1.4%) showed an effect of 50% or more. The sample holds strong results, similar compounds and a random draw of the others, so the mix is not that of the screen.

System: Leishmania donovani
Test: Leishmania intramacrophage assay
Assay type: functional, organism-based
Parameters: scale not given: in the data most compounds retested in dose-response had high values

| Compound | Percent Effect (30.3 µM, […]) | Percent Effect (30 µM, 30.03 µM) |
| --- | --- | --- |
| O=C(O)C(F)(F)F.c1cncc(N2CCO[C@H]3CN(CC4CCOC4)C[C@H]32)c1 (stereo not given in full) | 31.71% | – |
| Cc1ccc(CN2CCC3(CC2)C(=O)Nc2ccccc23)s1.O=C(O)C(F)(F)F | 7.529% | – |
| Cl.Cl.c1cc(COC[C@@H]2CCC[C@@]23CNCCO3)ccn1 | – | 8.265% |
| NCC1[C@H]2CN(Cc3cccc(Cl)c3)C[C@@H]12 (stereo not given in full) | 88.17% | – |
| O=C(C1CCOC1)N1CCC2(CCNCC2)C1 (stereo not given) | 11.74% | – |
| CCN1C[C@H]2[C@@H](C1)N(S(=O)(=O)c1cccnc1)CC[C@H]2OC.O=C(O)C(F)(F)F.O=C(O)C(F)(F)F | – | -25.11% |
| CCCN1CC[C@@H]2OC[C@H](C(=O)Nc3cccnc3)C[C@@H]2C1.O=C(O)C(F)(F)F.O=C(O)C(F)(F)F | 21.37% | – |
| COc1ccnc(N2C[C@@H]3CC[C@H](C2)N(CC2CC2)C3)n1 | 37.63% | – |
| Cl.Cl.c1cncc(COC[C@@H]2CCC[C@@]23CNCCO3)c1 | 73.99% | – |
| CCCn1cc(C(=O)NCCS(N)(=O)=O)c2ccccc21 | 23.59% | – |
| O=C(O)C(F)(F)F.O=C(O)C(F)(F)F.c1cncc(CO[C@H]2CN(Cc3ccco3)[C@@H]3COC[C@H]23)c1 | 63.54% | – |
| CCOc1ccc(-c2cc(CCN)ccc2OC)cc1 | -5.145% | – |
| O=C(O)C(F)(F)F.O=C(O)C(F)(F)F.c1cncc(CN2CC[C@H]3O[C@@H](COCC4CC4)CC[C@H]32)c1 | – | 39.71% |
| COCCn1cc(C(=O)NCCS(N)(=O)=O)c2ccccc21 | 59.49% | – |
| O=C(Cc1cnccn1)N1C[C@H]2CC[C@@H]1CN(Cc1cscn1)C2 | 50.19% | – |
| Cl.NC(=O)N1CC2(CCNCC2)c2cc(Cl)ccc21 | – | 2.936% |
| O=C(O)C(F)(F)F.O=C(O)C(F)(F)F.c1ccc(CN2CCN3C[C@H](Oc4cncnc4)C[C@H]3C2)nc1 | 2.199% | – |
| Fc1cccnc1O[C@H]1CN(Cc2ccoc2)[C@@H]2CCCO[C@H]12.O=C(O)C(F)(F)F.O=C(O)C(F)(F)F | 9.385% | – |
| O=C(O)C(F)(F)F.c1cnc(N2CCCC3(CCN(CC4CCC4)C3)C2)nc1 (stereo not given) | 67.66% | – |
| O=C(c1ccc2c(c1)OCO2)N1CCC(C(=O)O)(c2ccccc2)CC1 | 0.8951% | – |

| Compound | Percent Effect (30.3 µM, […]) | Percent Effect (30 µM, 30.03 µM) |
| --- | --- | --- |
| Cn1ccnc1CN1C[C@@H]2OCCN(c3ncccn3)[C@@H]2C1 | 50.19% | – |
| COc1ncccc1CN1C[C@H]2CCN(c3ncccn3)C[C@H]2C1.O=C(O)C(F)(F)F | 28.82% | – |
| Cc1cccc(NC(=O)N2CCC(CO)(Nc3ccccc3)CC2)c1 | 33.34% | – |
| Cc1ccc(N2CCO[C@H]3CN(Cc4ccccn4)C[C@H]32)nn1.O=C(O)C(F)(F)F.O=C(O)C(F)(F)F.O=C(O)C(F)(F)F | 63.6% | – |
| Cc1noc(C)c1CN1C[C@@H]2CC(F)(F)C[C@@H]2C1.O=C(O)C(F)(F)F | 4.682% | – |
| CC(C)NC(=O)c1ccc2c(c1)C1(CCN(C)CC1)C(=O)N2.O=C(O)C(F)(F)F | 1.546% | – |
| Cc1cccc(CN2C(=O)C[C@H]3[C@@H]2CCN3Cc2nccs2)n1.O=C(O)C(F)(F)F.O=C(O)C(F)(F)F | 2.484% | – |
| O=C(Cc1ccncc1)N1C[C@H]2CC[C@@H]1CN(Cc1cccnc1)C2 | 24.39% | – |
| COc1ccc(-c2ccccc2CCN)c(OC)c1 | 75.35% | – |
| Cc1ccc(C(=O)N2C[C@H](N3CCOCC3)[C@@H]3OCCC[C@@H]32)cn1.O=C(O)C(F)(F)F.O=C(O)C(F)(F)F | 2.104% | – |
| CCS(=O)(=O)N1CCc2c(COCCN(C)C)cncc2C1.O=C(O)C(F)(F)F.O=C(O)C(F)(F)F | 30.88% | – |
| CC(C)CN1CCC2(CC1)C(=O)Nc1ccc(C(=O)NC(C)C)cc12.O=C(O)C(F)(F)F | -1.007% | – |
| O=C(O)C(F)(F)F.O=C(O)C(F)(F)F.c1cncc(COC[C@@H]2CCC[C@]23CNCCO3)c1 | 27.95% | – |
| C[C@@H]1C(=O)NC[C@H]2CN(Cc3ccsc3)C[C@H]21.O=C(O)C(F)(F)F | – | 28.53% |
| c1ccc(N2CCCC3(CCN(Cc4nccs4)C3)C2)nc1 (stereo not given) | – | 40.77% |
| O=C(O)C(F)(F)F.c1cnc(N2CCC3(CCCN(CC4CC4)C3)CC2)nc1 | 32.8% | – |
| CCCn1nc(C)c(-c2cncn2CC2(N(C)C)CCC(C)CC2)c1C (stereo not given) | 1.091% | – |
| Fc1cnc(N2CCN3C[C@H](Oc4cncnc4)C[C@H]3C2)nc1.O=C(O)C(F)(F)F.O=C(O)C(F)(F)F | 16.13% | – |
| CCOc1ccc(C2SCC(=O)Nc3c2c(=O)[nH]n3C(C)C)cc1 (stereo not given) | -0.8562% | – |
| COCCN1C[C@@H]2OCCN(c3ccnc(N(C)C)n3)[C@@H]2C1 | 23.22% | – |
